# Assay results from PubChem BioAssay.
# Values without a mark were called inactive. The rule behind the calls is not given here.
# Molecular target: Pantothenate synthetase (Mycobacterium tuberculosis (strain ATCC 25618 / H37Rv)) (UniProt P9WIL5)
# Assay: Coupled enzyme confirmation of inhibitors against recombinant Mtb PanC (AID 375);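 note: 0% = full reaction with vehicle and 100% = no enzyme background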
# Settings: coupled enzyme assay; at 10 µM, hits give high values
# Chain of Pantothenate synthetase (Mycobacterium tuberculosis (strain ATCC 25618 / H37Rv)) (P9WIL5 whole entry, looked up): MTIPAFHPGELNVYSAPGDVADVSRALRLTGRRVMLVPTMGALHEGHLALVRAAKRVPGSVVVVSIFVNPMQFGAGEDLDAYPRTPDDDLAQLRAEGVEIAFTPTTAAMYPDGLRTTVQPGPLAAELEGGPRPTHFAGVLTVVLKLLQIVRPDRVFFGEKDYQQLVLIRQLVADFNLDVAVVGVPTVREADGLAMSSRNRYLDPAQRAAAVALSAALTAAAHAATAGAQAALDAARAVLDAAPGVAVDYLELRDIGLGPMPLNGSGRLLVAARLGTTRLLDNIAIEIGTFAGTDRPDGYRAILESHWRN
row,Compound,inhibition
1,CCn1cc(C(=O)NCC2CCCO2)c(=O)c2cc(S(=O)(=O)N(C)C3CCCCC3)ccc21 (stereo not drawn),5%
2,C(=N/n1c2ccccc2c2ccccc21)/c1ccco1,0%
3,Cc1ccc(C(C)C)c(OCc2nnc(SCC(=O)Nc3ncc(C)s3)n2C)c1,2%
4,Cc1ccc(-c2nnc3ccc(SCC(=O)NCc4ccco4)nn23)cc1,0%
5,CN(CC(=O)Nc1cccnc1)S(=O)(=O)c1cc(Cl)ccc1Cl,0%
6,Cc1cc(NCCN(C)C)n2nc(-c3cccs3)cc2n1,0%
7,Cc1nc2ccc(F)cc2cc1C(=O)NCC1CCCO1 (stereo not drawn),0%
8,CCOC(=O)CN1C2=NCCN2c2ccccc21,6%
9,COC(=O)Nc1sc2c(c1C(N)=O)CCCCCC2,2%
10,COc1ccc(OC)c(NC(=O)c2cn(C)c(=O)c3cc(OC)c(OC)cc23)c1,1%
11,O=C(Cn1c(-c2cncs2)nc2ccccc21)NC1CCCC1,0%
12,COC(=O)CC1SC(=O)NC1=O (stereo not drawn),0%
13,CC(C)CC(=O)CN1C(=O)C2(OCCO2)c2ccccc21,0%
14,CCOC(=O)c1c(C)oc2ccc(OCC(=O)N(CC)CC)cc12,4%
15,CC(=O)Nc1ccc2c(c1)nc(CCNC(=O)c1ccccc1)n2C,0%
16,CC(C(=O)N1CCOCC1)N1c2cccc3cccc(c23)S1(=O)=O (stereo not drawn),8%
17,CCOCCCNC(=O)c1c[nH]c2ccc(S(=O)(=O)Nc3cccc(OC)c3)cc2c1=O,0%
18,COC(=O)c1sc(N)c(C(=O)OC)c1CSc1nc2sc3c(c2c(=O)n1C)CCC3,0%
